Results: PubChem BioAssay (Tox21)
Results filed as inconclusive are left out. The source made the active and inactive calls. Unless noted, calls come from the whole dose curve; as a rule, active = well fitted curve in the direction sought with a large enough effect in the repeat runs; inconclusive = weak or mixed curves; inactive = no such curve, though single readings can be large; an effect the other way counts as inactive or inconclusive.

Target: Estrogen receptor beta (Homo sapiens) (UniProt Q92731)
Sequence (Q92731 whole entry, looked up): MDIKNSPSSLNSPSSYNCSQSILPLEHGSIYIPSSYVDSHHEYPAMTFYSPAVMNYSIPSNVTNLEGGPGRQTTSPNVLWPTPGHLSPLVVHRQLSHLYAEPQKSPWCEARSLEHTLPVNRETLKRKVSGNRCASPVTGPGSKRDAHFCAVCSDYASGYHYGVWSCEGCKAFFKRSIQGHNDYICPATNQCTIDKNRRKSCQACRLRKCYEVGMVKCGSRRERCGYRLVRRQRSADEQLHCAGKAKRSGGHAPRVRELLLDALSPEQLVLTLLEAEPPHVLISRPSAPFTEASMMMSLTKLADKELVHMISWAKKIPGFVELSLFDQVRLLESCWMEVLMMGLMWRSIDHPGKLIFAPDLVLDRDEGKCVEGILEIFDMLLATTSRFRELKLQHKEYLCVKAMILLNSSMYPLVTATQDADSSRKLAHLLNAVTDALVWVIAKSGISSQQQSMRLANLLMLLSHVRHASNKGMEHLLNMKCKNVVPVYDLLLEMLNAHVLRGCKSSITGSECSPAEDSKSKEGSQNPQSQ
Test: qHTS assay to identify small molecule agonists of the estrogen receptor beta (ER-beta) signaling pathway (AID 1259377; active = well fitted activation curve with a large enough effect in the signal ratio in the repeat runs, not every such curve was filed as active; the % refers to the signal ratio)
Conditions: ER-beta-UAS-bla HEK293T, beta-lactamase FRET ratio, 16 h; series mostly up to 92.4 µM; activation: at the top concentration
Outline: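 Reporter cells (HEK293T, ER-beta-UAS-bla) receive compounds or DMSO after a 6 hr pre-incubation. They then incubate 16 hr at 37C/5% CO2, and fluorescence from LiveBLAzer B/G substrate is measured after 2 hours at room temperature.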
% is set by controls: 0 for no effect and ±100 for the full control effect.

SMILES	activation
C#CC(C)(C)O	0.239% (inactive)
ClCCCCCCCl	0.781% (inactive)
COC1=CC(=O)O[C@@H](/C=C/c2ccccc2)C1	-0.009% (inactive)
Cn1c(N)nc2c3cccnc3ccc21	-2.68% (inactive)
CCOC(=O)C(SP(=S)(OC)OC)c1ccccc1 (stereo unspecified)	0.133% (inactive)
Cl/C=C/CCl	0.0256% (inactive)
CCC(=O)c1ccc(Cl)cc1	-1.45% (inactive)
C=CC(=O)OCCN(C)C	-2.21% (inactive)
C=C(Cl)CSC(=S)N(CC)CC	-0.467% (inactive)
CCOC(=O)N(C)N=O	0.27% (inactive)

Target: Estrogen receptor beta (Homo sapiens) (UniProt Q92731)
Test: qHTS assay to identify small molecule antagonists of the estrogen receptor beta (ER-beta) signaling pathway (AID 1259378; active = well fitted inhibition curve with a large enough effect in the signal ratio in the repeat runs, not every such curve was filed as active; the % refers to the signal ratio)
Conditions: ER-beta-UAS-bla HEK293T, beta-lactamase FRET ratio, 16 h; series mostly up to 92.4 µM; activity, negative = inhibition: at the top concentration
Outline: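 ER-beta-UAS-bla HEK293T cells in 2% charcoal-stripped FBS medium treated with compound plus 1nM final 17-beta-estradiol for 16 hr at 37C. Beta-lactamase reporter read by FRET substrate fluorescence after 2 hours at room temperature.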

SMILES	activity, negative = inhibition
CON(C)C(=O)Nc1ccc(Br)c(Cl)c1	-16.3% (inactive)
C#CC(C)(C)O	7.16% (inactive)
ClCCCCCCCl	13.7% (inactive)
CNC(=O)Oc1cc(C)c(N(C)C)c(C)c1	-16.1% (inactive)
CC(=NC#N)N(C)Cc1ccc(Cl)nc1	25.6% (inactive)
BrCCc1ccccc1	3.9% (inactive)
CCCC(C)(COC(N)=O)COC(N)=O	8.39% (inactive)
Cn1c(N)nc2c3cccnc3ccc21	-2.01% (inactive)
Cl/C=C/CCl	2.19% (inactive)
CCC(=O)c1ccc(Cl)cc1	2.33% (inactive)
C=CC(=O)OCCN(C)C	18.1% (inactive)
CC(C)c1ccc(O)cc1	9.4% (inactive)
CC(C)(C)C(=O)C(Cl)Cl	8.19% (inactive)
C=C(Cl)CSC(=S)N(CC)CC	10.3% (inactive)
CCOC(=O)N(C)N=O	7.32% (inactive)
[P]#[In]	3.5% (inactive)
c1ccc2c(c1)CCNC2	13% (inactive)

System: not listed separately
Test: qHTS assay to identify small molecule agonists of the androgen receptor (AR) signaling pathway in the presence of an antagonist - cell viability counter screen (AID 1259379);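 note: MDA-kb2 human breast cancer cells carrying an MMTV luciferase reporter; nearly all actives have a fitted effect of over 25% in size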
Conditions: MDA-kb2 viability, CellTiter-Fluor, 16 h; series mostly up to 92.4 µM; activity change, negative = cytotoxicity: at the top concentration
Outline: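 Fluorescence from CellTiter-Fluor, added after 15 hr and read 1 hr later, gave cell viability. Cells were MDA-kb2 exposed to compounds (15 concentrations) in the presence of 3.0uM nilutamide at 37C, 0% CO2.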

SMILES	activity change, negative = cytotoxicity
CON(C)C(=O)Nc1ccc(Br)c(Cl)c1	0.68% (inactive)
C#CC(C)(C)O	0.572% (inactive)
ClCCCCCCCl	-0.932% (inactive)
CNC(=O)Oc1cc(C)c(N(C)C)c(C)c1	-2.62% (inactive)
CCOC(=O)COc1ccc(Cl)cc1Cl	0.0445% (inactive)
C[C@@H](N)[C@@H](O)c1ccccc1	1.33% [at 42.5 µM] (inactive)
CC(=NC#N)N(C)Cc1ccc(Cl)nc1	2.05% (inactive)
CCC(=O)OC1(c2ccccc2)CCN(C)CC1	-1.7% (inactive)
BrCCc1ccccc1	-2.53% (inactive)
CCC1(c2cccc(O)c2)CCCCN(C)C1 (stereo unspecified)	-2.52% [at 42.5 µM] (inactive)
CCCCS(=O)(=O)Cl	7.94% (inactive)
O=C(O)CBr	1.16% (inactive)
CCCC(C)(COC(N)=O)COC(N)=O	1.04% (inactive)
COC1=CC(=O)O[C@@H](/C=C/c2ccccc2)C1	0.937% (inactive)
CC(Cl)(Cl)Cl	3.1% (inactive)
C=CCN1CC[C@]23CCCC[C@H]2[C@H]1Cc1ccc(O)cc13	-5.91% [at 42.5 µM] (inactive)
Cn1c(N)nc2c3cccnc3ccc21	-9.53% (inactive)
CCOC(=O)C(SP(=S)(OC)OC)c1ccccc1 (stereo unspecified)	-2.04% (inactive)
CC1=C2[C@H]3OC(=O)[C@@H](C)[C@@H]3CC[C@@]2(C)C=CC1=O	0.0402% [at 42.5 µM] (inactive)
Cl/C=C/CCl	1.05% (inactive)
CC(C)C(C)(N)C#N (stereo unspecified)	0.892% (inactive)
CCC(=O)c1ccc(Cl)cc1	0.23% (inactive)
CCN1CCCC1CNC(=O)C(O)(c1ccccc1)c1ccccc1 (stereo unspecified)	0.196% [at 42.5 µM] (inactive)
N#CC(Br)(Br)C(N)=O	-4.54% (inactive)
O=[N+]([O-])c1cccc(CCl)c1	-2.51% (inactive)
CC(C)c1ccc(O)cc1	0.464% (inactive)
CC(C)(C)C(=O)C(Cl)Cl	-0.026% (inactive)
C=C(Cl)CSC(=S)N(CC)CC	0.117% (inactive)
CCOC(=O)N(C)N=O	0.0948% (inactive)
[P]#[In]	-5.25% (inactive)

System: not listed separately
Test: qHTS assay to identify small molecule agonists of the estrogen receptor beta (ER-beta) signaling pathway - cell viability counter screen (AID 1259380); note: nearly all actives have a fitted effect of over 30% in size; note: potency is the fitted concentration of half-maximal effect
Conditions: ER-beta-bla HEK293T viability, CellTiter-Glo luminescence, 16 h; series mostly up to 92.4 µM; activity change, negative = cytotoxicity: at the top concentration
Outline: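 Same-well viability counter screen. Cells: ER-beta-UAS-bla HEK293T, plated 6 hr before compound, in 2% charcoal-stripped FBS. Compound exposure 16 hr, 37C; viability by CellTiter-Glo luminescence after 30 min at room temperature.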

SMILES	activity change, negative = cytotoxicity	Potency
CON(C)C(=O)Nc1ccc(Br)cc1	-5.69% (inactive)	
C#CC(C)(C)O	-0.798% (inactive)	
CCOC(=O)COc1ccc(Cl)cc1Cl	1.66% (inactive)	
C[C@@H](N)[C@@H](O)c1ccccc1	3.16% [at 42.5 µM] (inactive)	
CC(=NC#N)N(C)Cc1ccc(Cl)nc1	4.51% (inactive)	
CCC(=O)OC1(c2ccccc2)CCN(C)CC1	-1.34% (inactive)	
CCC1(c2cccc(O)c2)CCCCN(C)C1 (stereo unspecified)	-0.893% [at 42.5 µM] (inactive)	
CN1COCN(Cc2cnc(Cl)s2)/C1=N\[N+](=O)[O-]	11.1% (inactive)	
CCCCS(=O)(=O)Cl	-1.74% (inactive)	
CCCC(C)(COC(N)=O)COC(N)=O	0.0616% (inactive)	
CC(Cl)(Cl)Cl	1.54% (inactive)	
C=CCN1CC[C@]23CCCC[C@H]2[C@H]1Cc1ccc(O)cc13	-1.52% [at 42.5 µM] (inactive)	
Cn1c(N)nc2c3cccnc3ccc21	2.36% (inactive)	
O=c1[nH]c2ccccc2o1	-3.09% (inactive)	
CC1=C2[C@H]3OC(=O)[C@@H](C)[C@@H]3CC[C@@]2(C)C=CC1=O	4.99% [at 42.5 µM] (inactive)	
O=C(O)C(F)(F)C(F)(F)C(F)(F)C(F)(F)C(F)(F)C(F)(F)F		54.5 µM (active)
Cl/C=C/CCl	0.0968% (inactive)	
CC(C)C(C)(N)C#N (stereo unspecified)	2.72% (inactive)	
CCC(=O)c1ccc(Cl)cc1	0.153% (inactive)	
CCN1CCCC1CNC(=O)C(O)(c1ccccc1)c1ccccc1 (stereo unspecified)	-9.78% [at 42.5 µM] (inactive)	
C=CC(=O)OCCN(C)C	2.06% (inactive)	
N#CC(Br)(Br)C(N)=O	-4.47% (inactive)	
O=[N+]([O-])c1cccc(CCl)c1	-6.11% (inactive)	
CC(C)c1ccc(O)cc1	7.32% (inactive)	
CC(C)(C)C(=O)C(Cl)Cl	6.66% (inactive)	
C=C(Cl)CSC(=S)N(CC)CC	0.894% (inactive)	
CCOC(=O)N(C)N=O	2.81% (inactive)	
[P]#[In]	8.77% (inactive)	
c1ccc2c(c1)CCNC2	-1.73% (inactive)	

System: not listed separately
Test: qHTS assay to identify small molecule antagonists of the estrogen receptor beta (ER-beta) signaling pathway - cell viability counter screen (AID 1259382); note: nearly all actives have a fitted effect of over 55% in size
Conditions: ER-beta-UAS-bla HEK293T viability, CellTiter-Glo luminescence, 16 h; series mostly up to 92.4 µM; activity change, negative = cytotoxicity: at the top concentration
Outline: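 Following a 6 hr plating period, HEK293T cells carrying a UAS-driven beta-lactamase reporter under ER-beta control received compounds and 1nM E2 (final). After 16 hr at 37C and 2 hr substrate loading, CellTiter-Glo luminescence indicated viability.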

SMILES	activity change, negative = cytotoxicity
CON(C)C(=O)Nc1ccc(Br)c(Cl)c1	-10.5% (inactive)
CON(C)C(=O)Nc1ccc(Br)cc1	1.42% (inactive)
C#CC(C)(C)O	12.9% (inactive)
ClCCCCCCCl	0.507% (inactive)
CNC(=O)Oc1cc(C)c(N(C)C)c(C)c1	0.999% (inactive)
CCOC(=O)COc1ccc(Cl)cc1Cl	-5.87% (inactive)
C[C@@H](N)[C@@H](O)c1ccccc1	-1.19% [at 42.5 µM] (inactive)
CC(=NC#N)N(C)Cc1ccc(Cl)nc1	0.766% (inactive)
CCC(=O)OC1(c2ccccc2)CCN(C)CC1	1.84% (inactive)
BrCCc1ccccc1	8.85% (inactive)
CCC1(c2cccc(O)c2)CCCCN(C)C1 (stereo unspecified)	1.71% [at 42.5 µM] (inactive)
CN1COCN(Cc2cnc(Cl)s2)/C1=N\[N+](=O)[O-]	3.83% (inactive)
CCCCS(=O)(=O)Cl	4.03% (inactive)
O=C(O)CBr	5.05% (inactive)
CCCC(C)(COC(N)=O)COC(N)=O	3.43% (inactive)
COC1=CC(=O)O[C@@H](/C=C/c2ccccc2)C1	-3.17% (inactive)
CC(Cl)(Cl)Cl	-0.68% (inactive)
C=CCN1CC[C@]23CCCC[C@H]2[C@H]1Cc1ccc(O)cc13	0.298% [at 42.5 µM] (inactive)

SMILES	activity change, negative = cytotoxicity
Cn1c(N)nc2c3cccnc3ccc21	4.36% (inactive)
CCOC(=O)C(SP(=S)(OC)OC)c1ccccc1 (stereo unspecified)	-2.23% (inactive)
O=c1[nH]c2ccccc2o1	-4.26% (inactive)
CC1=C2[C@H]3OC(=O)[C@@H](C)[C@@H]3CC[C@@]2(C)C=CC1=O	-1.59% [at 42.5 µM] (inactive)
Cl/C=C/CCl	-1.76% (inactive)
CC(C)C(C)(N)C#N (stereo unspecified)	1.91% (inactive)
CCC(=O)c1ccc(Cl)cc1	1.42% (inactive)
CCN1CCCC1CNC(=O)C(O)(c1ccccc1)c1ccccc1 (stereo unspecified)	2.43% [at 42.5 µM] (inactive)
C=CC(=O)OCCN(C)C	-0.24% (inactive)
N#CC(Br)(Br)C(N)=O	11.7% (inactive)
O=[N+]([O-])c1cccc(CCl)c1	2.28% (inactive)
CC(C)c1ccc(O)cc1	5.74% (inactive)
CC(C)(C)C(=O)C(Cl)Cl	14.2% (inactive)
C=C(Cl)CSC(=S)N(CC)CC	-9.96% (inactive)
CCOC(=O)N(C)N=O	7.65% (inactive)
[P]#[In]	1.01% (inactive)
c1ccc2c(c1)CCNC2	0.279% (inactive)
